# Results as given in PubChem BioAssay (EPA / NIEHS).
# The source made the active and inactive calls. How the source made its calls: active means hit-call score of the fitted dose curve at least 0.9, where 1 is the maximum; inactive means score below 0.9.
# Tests used:
# Settings in all cases: mRNA level, 48 h; actives raise or lower the signal
# [1] = read-out: Lipase C (LIPC), LIPC (gene 3990); assay: LTEA_HepaRG_LIPC: Life Technologies and Expression Analysis (LTEA) Assay for Lipase C (LIPC) using HepaRG (AID 2283514)
# Procedure, shortened: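 HepaRG cells, 48 h after plating, treated in duplicate for 48 h in serum-free induction medium over 8 half-log concentrations from 100 uM, 0.5% DMSO. LIPC mRNA by TaqMan qRT-PCR normalized to ACTB/GAPDH/POLR2A; bidirectional fit versus DMSO.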
# [2] = read-out: Lipoprotein lipase (LPL), LPL (gene 4023); assay: LTEA_HepaRG_LPL: Life Technologies and Expression Analysis (LTEA) Assay for Lipoprotein lipase (LPL) using HepaRG (AID 2283515)
# Procedure, shortened: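 Differentiated HepaRG cells, plated 48 h, then exposed 48 h in serum-free induction medium to 8 concentrations (top 100 uM, half-log steps) in 0.5% DMSO, duplicate. LPL mRNA measured by qRT-PCR, normalized to ACTB, GAPDH and POLR2A.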
# [3] = read-out: MicroRNA 122 (MIR122), gene 406906; assay: LTEA_HepaRG_MIR122: Life Technologies and Expression Analysis (LTEA) Assay for MicroRNA 122 (MIR122) using HepaRG (AID 2283516); further: the transcript read is the microRNA miR-122
# Procedure, shortened: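 HepaRG, 48 h exposure, 8-pt half-log from 100 uM, 0.5% DMSO; TaqMan qRT-PCR; bidirectional fit vs DMSO.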
# [4] = read-out: matrix metalloproteinase-10 (MMP10), MMP10 (gene 4319); assay: LTEA_HepaRG_MMP10: Life Technologies and Expression Analysis (LTEA) Assay for matrix metalloproteinase-10 (MMP10) using HepaRG (AID 2283517)
# Procedure, shortened: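 Differentiated HepaRG cells in serum-free induction medium exposed 48 h in duplicate to 8-point half-log series up to 100 uM in 0.5% DMSO. mRNA quantified by qRT-PCR, normalised to ACTB, GAPDH, POLR2A; bidirectional fit versus DMSO.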
# [5] = read-out: MYC, MYC (gene 4609); assay: LTEA_HepaRG_MYC: Life Technologies and Expression Analysis (LTEA) Assay for MYC using HepaRG (AID 2283518)
# Procedure, shortened: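 Cells are thawed, plated and cultured 48 h, then treated for 48 h with test chemicals (eight half-log concentrations from 100 uM, 0.5% DMSO vehicle). RNA is isolated and MYC expression quantified by qRT-PCR against three housekeeping genes.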
# [6] = read-out: matrix metalloproteinase-3 (MMP3), MMP3 (gene 4314); assay: LTEA_HepaRG_MMP3: Life Technologies and Expression Analysis (LTEA) Assay for matrix metalloproteinase-3 (MMP3) using HepaRG (AID 2283519)
# Procedure, shortened: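 HepaRG cells (~100,000/well) in serum-free induction medium were dosed in duplicate for 48 h with an 8-point half-log series from 100 uM, 0.5% DMSO. MMP3 mRNA was quantified by Fluidigm TaqMan qRT-PCR, normalized to three housekeeping genes.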
# [7] = read-out: Paternally Expressed 10 (PEG10), PEG10 (gene 23089); assay: LTEA_HepaRG_PEG10: Life Technologies and Expression Analysis (LTEA) Assay for Paternally Expressed 10 (PEG10) using HepaRG (AID 2283520)
# Procedure, shortened: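 Chemicals tested on HepaRG cells for 48 h, highest concentration 100 uM. PEG10 expression assessed by qRT-PCR relative to DMSO control.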
# [8] = read-out: Nuclear factor NF-kappa-B p105 subunit (Homo sapiens) (UniProt P19838); assay: LTEA_HepaRG_NFKB1: Life Technologies and Expression Analysis (LTEA) Assay for Nuclear Factor Kappa B Subunit 1 (NFKB1) using HepaRG (AID 2283521);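 on outcome: TaqMan qRT-PCR transcript normalised to ACTB GAPDH and POLR2A housekeeping genes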
# Procedure, shortened: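 Differentiated human HepaRG cells in serum-free induction medium with 0.5% DMSO were exposed for 48 h to eight half-log concentrations, top 100 uM, in duplicate. NFKB1 mRNA measured by Fluidigm TaqMan qRT-PCR, normalised to ACTB, GAPDH and POLR2A; bidirectional fit versus DMSO.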
# [9] = read-out: Phosphatase and tensin (PTEN), PTEN (gene 5728); assay: LTEA_HepaRG_PTEN: Life Technologies and Expression Analysis (LTEA) Assay for Phosphatase and tensin (PTEN) using HepaRG (AID 2283523)
# Procedure, shortened: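 HepaRG cells, 48 h after plating, exposed in duplicate for 48 h in serum-free induction medium to 8 half-log concentrations up to 100 uM (0.5% DMSO). PTEN mRNA by qRT-PCR, normalized to ACTB, GAPDH, POLR2A; bidirectional fit versus DMSO.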
# [10] = read-out: solute carrier (SLC22A1), SLC22A1 (gene 6580); assay: LTEA_HepaRG_SLC22A1: Life Technologies and Expression Analysis (LTEA) Assay for solute carrier (SLC22A1) using HepaRG (AID 2283524)
# Procedure, shortened: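 Differentiated human HepaRG cells in serum-free induction medium, exposed 48 h in duplicate to 8-point half-log series from 100 µM top in 0.5% DMSO. SLC22A1 mRNA by TaqMan qRT-PCR normalized to ACTB, GAPDH, POLR2A; bidirectional fit versus DMSO.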
# [11] = read-out: Pyruvate Dehydrogenase Kinase 4 (PDK4), PDK4 (gene 5166); assay: LTEA_HepaRG_PDK4: Life Technologies and Expression Analysis (LTEA) Assay for Pyruvate Dehydrogenase Kinase 4 (PDK4) using HepaRG (AID 2283525)
# Procedure, shortened: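 HepaRG cells plated 48 h, then switched to serum-free induction medium and exposed in duplicate for 48 h to 8 half-log concentrations from 100 uM in 0.5% DMSO. PDK4 mRNA measured by qRT-PCR, normalized to ACTB, GAPDH and POLR2A; bidirectional fit versus DMSO.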
# [12] = read-out: NAD(P)H dehydrogenase [quinone] 1 (NQO1), NQO1 (gene 1728); assay: LTEA_HepaRG_NQO1: Life Technologies and Expression Analysis (LTEA) Assay for NAD(P)H dehydrogenase [quinone] 1 (NQO1) using HepaRG (AID 2283526)
# Procedure, shortened: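 Human HepaRG hepatic cells received chemicals for 48 h in serum-free induction medium with 0.5% DMSO, up to 100 uM. Expression was assessed by TaqMan qRT-PCR against housekeeping controls and fitted bidirectionally against DMSO.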
# [13] = read-out: Nuclear factor erythroid 2-related factor 2 (Homo sapiens) (UniProt Q16236); assay: LTEA_HepaRG_NFE2L2: Life Technologies and Expression Analysis (LTEA) Assay for Nuclear factor erythroid 2-related factor 2 (NFE2L2) Transcription Factor using HepaRG (AID 2283527);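 further: TaqMan qRT-PCR transcript level normalised to ACTB GAPDH and POLR2A housekeeping genes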
# Procedure, shortened: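 Differentiated human HepaRG cells, serum-free induction medium, exposed 48 h in duplicate to eight half-log concentrations up to 100 uM in 0.5% DMSO. NFE2L2 mRNA by Fluidigm TaqMan qRT-PCR, normalised to ACTB, GAPDH, POLR2A; bidirectional change versus DMSO.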
# [14] = read-out: succinate dehydrogenase complex iron sulfur subunit B (SDHB), SDHB (gene 6390); assay: LTEA_HepaRG_SDHB: Life Technologies and Expression Analysis (LTEA) Assay for succinate dehydrogenase complex iron sulfur subunit B (SDHB) using HepaRG (AID 2283528)
# Procedure, shortened: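 HepaRG cells (~100,000/well, plated 48 h) exposed in duplicate for 48 h in serum-free induction medium to 8-point half-log series from 100 uM in 0.5% DMSO; mRNA by qRT-PCR normalised to ACTB, GAPDH, POLR2A; bidirectional fit versus DMSO.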
# [15] = read-out: Signal transducer and activator of transcription 3 (Homo sapiens) (UniProt P40763); assay: LTEA_HepaRG_STAT3: Life Technologies and Expression Analysis (LTEA) Assay for Signal transducer and activator of transcription (STAT3) using HepaRG (AID 2283529)
# Procedure, shortened: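 Differentiated HepaRG cells, serum-free induction medium, dosed 48 h in duplicate, 8 half-log concentrations from 100 uM in 0.5% DMSO. STAT3 mRNA by qRT-PCR, normalised to ACTB, GAPDH, POLR2A; bidirectional fit versus DMSO.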
# [16] = read-out: solute carrier (SLCO1B1), SLCO1B1 (gene 10599); assay: LTEA_HepaRG_SLCO1B1: Life Technologies and Expression Analysis (LTEA) Assay for solute carrier (SLCO1B1) using HepaRG (AID 2283530)
# Procedure, shortened: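 Gain or loss of SLCO1B1 mRNA is fitted against the 0.5% DMSO vehicle in human HepaRG liver cells treated 48 h at up to 100 uM in half-log steps. Expression comes from qRT-PCR normalized to endogenous controls.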
# [17] = read-out: sulfotransferase 2A1 (SULT2A1), SULT2A1 (gene 6822); assay: LTEA_HepaRG_SULT2A1: Life Technologies and Expression Analysis (LTEA) Assay for sulfotransferase 2A1 (SULT2A1) using HepaRG (AID 2283531)
# Procedure, shortened: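 Cells were plated and cultured 48 h, switched to serum-free induction medium, then dosed in duplicate for 48 h (8 concentrations, max 100 uM). RNA was isolated and SULT2A1 expression measured by qRT-PCR; gain or loss of signal fitted relative to DMSO.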
# [18] = read-out: Transforming Growth Factor (TGFA), TGFA (gene 7039); assay: LTEA_HepaRG_TGFA: Life Technologies and Expression Analysis (LTEA) Assay for Transforming Growth Factor (TGFA) using HepaRG (AID 2283532)
# Procedure, shortened: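 Differentiated HepaRG cells exposed 48 hours in serum-free induction medium, 0.5% DMSO vehicle, 8-point half-log series from 100 uM, in duplicate. TGFA mRNA by TaqMan qRT-PCR, normalised to ACTB, GAPDH, POLR2A; bidirectional fit versus DMSO.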
# [19] = read-out: Transforming Growth Factor (TGFB1), TGFB1 (gene 7040); assay: LTEA_HepaRG_TGFB1: Life Technologies and Expression Analysis (LTEA) Assay for Transforming Growth Factor (TGFB1) Transporter using HepaRG (AID 2283533)
# Procedure, shortened: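 Expression change of TGFB1 in human HepaRG cells is measured after a 48 h chemical exposure, up to 100 uM in 0.5% DMSO vehicle. Curves are fitted in both directions relative to the DMSO baseline.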
# [20] = read-out: Protein phosphatase 2A (PPP2R4), PTPA (gene 5524); assay: LTEA_HepaRG_PPP2R4: Life Technologies and Expression Analysis (LTEA) Assay for Protein phosphatase 2A (PPP2R4) using HepaRG (AID 2283522)
# Procedure, shortened: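 Gene-expression endpoint in HepaRG hepatic cells: 48 h treatment across eight half-log concentrations up to 100 uM in 0.5% DMSO. PPP2R4 mRNA by qRT-PCR, normalized to three endogenous control genes.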
# Sequence of Nuclear factor NF-kappa-B p105 subunit (Homo sapiens) (P19838 whole entry, looked up): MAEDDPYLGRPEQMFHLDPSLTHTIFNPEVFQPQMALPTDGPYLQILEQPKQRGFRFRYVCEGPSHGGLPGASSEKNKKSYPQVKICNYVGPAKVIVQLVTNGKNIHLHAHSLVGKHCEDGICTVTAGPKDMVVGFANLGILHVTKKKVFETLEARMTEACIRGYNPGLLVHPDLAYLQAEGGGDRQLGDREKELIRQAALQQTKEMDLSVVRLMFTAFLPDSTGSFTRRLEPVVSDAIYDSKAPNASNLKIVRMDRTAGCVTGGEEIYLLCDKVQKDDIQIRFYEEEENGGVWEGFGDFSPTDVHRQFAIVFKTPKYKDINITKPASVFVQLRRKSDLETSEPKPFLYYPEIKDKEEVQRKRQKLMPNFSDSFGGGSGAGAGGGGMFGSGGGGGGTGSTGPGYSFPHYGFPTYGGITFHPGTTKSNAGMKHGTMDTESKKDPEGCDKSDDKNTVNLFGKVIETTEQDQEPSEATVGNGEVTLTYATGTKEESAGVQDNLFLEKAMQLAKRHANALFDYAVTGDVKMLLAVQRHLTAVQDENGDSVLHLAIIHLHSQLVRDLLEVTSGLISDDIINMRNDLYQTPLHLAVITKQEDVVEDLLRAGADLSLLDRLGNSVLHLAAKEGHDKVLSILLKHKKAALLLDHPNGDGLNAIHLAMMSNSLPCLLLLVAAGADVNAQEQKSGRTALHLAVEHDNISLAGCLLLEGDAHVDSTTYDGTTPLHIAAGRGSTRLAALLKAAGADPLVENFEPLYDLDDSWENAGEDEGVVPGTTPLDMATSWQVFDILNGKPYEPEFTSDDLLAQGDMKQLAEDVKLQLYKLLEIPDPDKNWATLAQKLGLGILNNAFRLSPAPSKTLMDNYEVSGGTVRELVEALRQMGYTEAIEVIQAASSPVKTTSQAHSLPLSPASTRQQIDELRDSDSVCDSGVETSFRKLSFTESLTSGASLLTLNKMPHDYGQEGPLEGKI
# Sequence of Signal transducer and activator of transcription 3 (Homo sapiens) (P40763 whole entry, looked up): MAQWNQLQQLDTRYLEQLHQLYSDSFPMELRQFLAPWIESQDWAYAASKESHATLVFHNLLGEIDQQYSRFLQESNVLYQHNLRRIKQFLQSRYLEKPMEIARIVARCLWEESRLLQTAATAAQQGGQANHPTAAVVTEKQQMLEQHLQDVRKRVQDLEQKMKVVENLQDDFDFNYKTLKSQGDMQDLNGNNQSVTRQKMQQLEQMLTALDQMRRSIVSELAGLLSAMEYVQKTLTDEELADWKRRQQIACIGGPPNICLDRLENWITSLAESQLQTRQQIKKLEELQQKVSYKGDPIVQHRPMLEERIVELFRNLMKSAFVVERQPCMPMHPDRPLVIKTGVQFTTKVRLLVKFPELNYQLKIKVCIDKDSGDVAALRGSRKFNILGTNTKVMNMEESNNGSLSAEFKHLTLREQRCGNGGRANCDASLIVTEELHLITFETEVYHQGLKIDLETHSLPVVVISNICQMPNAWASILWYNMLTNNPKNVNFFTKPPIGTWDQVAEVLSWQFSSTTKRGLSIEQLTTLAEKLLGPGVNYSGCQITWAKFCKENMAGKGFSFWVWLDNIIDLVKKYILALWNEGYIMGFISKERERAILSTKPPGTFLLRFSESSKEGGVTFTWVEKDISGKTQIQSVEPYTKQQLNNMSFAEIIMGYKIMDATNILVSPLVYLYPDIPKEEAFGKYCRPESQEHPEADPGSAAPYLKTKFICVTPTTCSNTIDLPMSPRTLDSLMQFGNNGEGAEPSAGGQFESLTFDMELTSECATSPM
# Sequence of Nuclear factor erythroid 2-related factor 2 (Homo sapiens) (Q16236 whole entry, looked up): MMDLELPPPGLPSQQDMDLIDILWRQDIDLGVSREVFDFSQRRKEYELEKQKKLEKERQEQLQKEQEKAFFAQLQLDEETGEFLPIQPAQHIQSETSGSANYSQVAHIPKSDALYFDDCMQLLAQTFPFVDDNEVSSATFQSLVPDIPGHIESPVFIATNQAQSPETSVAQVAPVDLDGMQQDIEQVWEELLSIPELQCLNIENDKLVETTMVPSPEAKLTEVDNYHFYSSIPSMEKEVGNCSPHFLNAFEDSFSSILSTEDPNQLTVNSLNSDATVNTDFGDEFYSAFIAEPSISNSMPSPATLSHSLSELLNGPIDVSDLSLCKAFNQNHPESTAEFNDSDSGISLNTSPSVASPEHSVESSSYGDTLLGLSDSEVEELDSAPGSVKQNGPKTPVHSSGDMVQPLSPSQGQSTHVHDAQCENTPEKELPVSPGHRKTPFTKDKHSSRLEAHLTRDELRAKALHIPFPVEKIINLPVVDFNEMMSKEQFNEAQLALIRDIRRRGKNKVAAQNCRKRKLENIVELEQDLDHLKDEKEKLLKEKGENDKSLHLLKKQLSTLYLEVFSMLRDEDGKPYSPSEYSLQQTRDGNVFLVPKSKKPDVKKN
smiles,measurement,setting,value
CCC[CH2][Sn]([Cl])([CH2]CCC)[CH2]CCC,AC50,[1],1.46 µM (active)
same,outcome,[2],inactive
same,AC50,[3],12.8 µM (active)
same,AC50,[4],1.73 µM (active)
same,outcome,[5],inactive
same,AC50,[6],1.87 µM (active)
same,outcome,[7],inactive
same,AC50,[8],9.07 µM (active)
same,outcome,[9],inactive
same,AC50,[10],1.49 µM (active)
same,outcome,[11],inactive
same,AC50,[12],15.8 µM (active)
same,outcome,[13],inactive
same,AC50,[14],50 µM (active)
same,AC50,[15],15.3 µM (active)
same,AC50,[16],2.3 µM (active)
same,AC50,[17],1.63 µM (active)
same,AC50,[18],50 µM (active)
same,outcome,[19],inactive
CCC12COCN1COC2,outcome,[1],inactive
same,outcome,[2],inactive
same,outcome,[3],inactive
same,outcome,[4],inactive
same,outcome,[5],inactive
same,outcome,[6],inactive
same,outcome,[7],inactive
same,outcome,[8],inactive
same,outcome,[20],inactive
same,outcome,[9],inactive
same,outcome,[10],inactive
same,outcome,[11],inactive
same,outcome,[12],inactive
same,outcome,[13],inactive
same,outcome,[14],inactive
same,outcome,[15],inactive
same,outcome,[16],inactive
same,outcome,[17],inactive
same,outcome,[18],inactive
same,outcome,[19],inactive
CC(C)(C)OOC(=O)c1ccccc1,outcome,[1],inactive
same,outcome,[2],inactive
same,outcome,[3],inactive
same,outcome,[4],inactive
same,outcome,[5],inactive
same,outcome,[6],inactive
same,outcome,[7],inactive
same,outcome,[8],inactive
same,outcome,[20],inactive
same,outcome,[9],inactive
same,outcome,[10],inactive
same,outcome,[11],inactive
same,outcome,[12],inactive
same,outcome,[13],inactive
same,outcome,[14],inactive
same,outcome,[15],inactive
same,outcome,[17],inactive
same,outcome,[18],inactive
same,outcome,[19],inactive
[Cl-].[Cl-].[Hg+2],outcome,[1],inactive
same,outcome,[2],inactive
same,outcome,[3],inactive
same,outcome,[4],inactive
same,outcome,[5],inactive
same,outcome,[6],inactive
same,outcome,[7],inactive
same,outcome,[8],inactive
same,outcome,[20],inactive
same,outcome,[9],inactive
same,outcome,[10],inactive
same,outcome,[11],inactive
same,outcome,[12],inactive
same,outcome,[13],inactive
same,outcome,[14],inactive
same,outcome,[15],inactive
same,outcome,[17],inactive
same,outcome,[18],inactive
same,outcome,[19],inactive
CC(O)CCO (centres undefined),outcome,[1],inactive
same,outcome,[2],inactive
same,outcome,[3],inactive
same,outcome,[4],inactive
same,outcome,[5],inactive
same,outcome,[6],inactive
same,outcome,[7],inactive
same,outcome,[8],inactive
same,outcome,[9],inactive
same,outcome,[10],inactive
same,outcome,[11],inactive
same,outcome,[12],inactive
same,outcome,[13],inactive
same,outcome,[14],inactive
same,outcome,[15],inactive
same,outcome,[17],inactive
same,outcome,[18],inactive
same,outcome,[19],inactive
Nc1cc(Cl)cc(C(=O)O)c1Cl,outcome,[1],inactive
same,outcome,[2],inactive
same,outcome,[3],inactive
same,outcome,[4],inactive
same,outcome,[5],inactive
same,outcome,[6],inactive
same,outcome,[7],inactive
same,outcome,[20],inactive
same,outcome,[9],inactive
same,outcome,[10],inactive
same,outcome,[11],inactive
same,outcome,[12],inactive
same,outcome,[13],inactive
same,outcome,[14],inactive
same,outcome,[15],inactive
same,outcome,[16],inactive
same,outcome,[17],inactive
same,outcome,[18],inactive
same,outcome,[19],inactive
Nc1ccc(Oc2ccc(N)cc2)cc1,outcome,[1],inactive
same,outcome,[2],inactive
same,outcome,[3],inactive
same,outcome,[4],inactive
same,outcome,[5],inactive
same,outcome,[6],inactive
same,outcome,[7],inactive
same,outcome,[8],inactive
same,outcome,[20],inactive
same,outcome,[9],inactive
same,outcome,[10],inactive
same,outcome,[11],inactive
same,outcome,[12],inactive
same,outcome,[13],inactive
same,outcome,[14],inactive
same,outcome,[15],inactive
same,outcome,[16],inactive
same,outcome,[17],inactive
same,outcome,[18],inactive
same,outcome,[19],inactive
